Measurements reported in PubChem BioAssay (EPA / NIEHS).
Activity calls are given as the source filed them. Rule for the calls: active = hit-call score of the fitted dose curve at least 0.9, where 1 is the maximum; inactive = score below 0.9.

Experiment: APR_HepG2_MitoMembPot_72hr: Apredica 72-hour HepG2 Assay for Mitochondrial Membrane Potential (AID 2282917)
Conditions: imaging, actives raise or lower the signal
In short: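 HepG2 cells dosed 72 hr with compound at 0.39–200 uM in duplicate, 0.5% v/v DMSO final. Mitochondria stained with 250 nM MitoTracker Red CMXRos for 30 min before formaldehyde fixation, imaged by high-content fluorescence; bidirectional fit versus DMSO.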

Row | Compound | outcome
1 | N#CN=C1SCCN1Cc1ccc(Cl)nc1 | inactive
2 | Cc1cc(C)nc(Nc2ccccc2)n1 | inactive
3 | CCOc1nc(C(Cl)(Cl)Cl)ns1 | inactive
4 | CC(C)Nc1nc(Cl)nc(NC(C)C)n1 | inactive
5 | CCCN(CC)CC1COC2(CCC(C(C)(C)C)CC2)O1 (configuration not stated) | inactive
6 | Clc1nc(Cl)nc(Nc2ccccc2Cl)n1 | inactive
7 | CS(=O)(=O)c1ccc(C(=O)C2C(=O)CCCC2=O)c([N+](=O)[O-])c1 | inactive
8 | COc1ccc(-c2ccccc2)cc1NNC(=O)OC(C)C | inactive
9 | COCC(C)N(C(=O)CCl)c1c(C)csc1C (configuration not stated) | inactive
10 | CCN(CC)C(=O)C(C)Oc1cccc2ccccc12 (configuration not stated) | inactive
11 | CC(C)C1(C)N=C(c2ncccc2C(=O)O)NC1=O (configuration not stated) | inactive
12 | CC(C)N1C(=O)c2ccccc2NS1(=O)=O | inactive
13 | CC(C)(C)C(=O)C(Oc1ccc(Cl)cc1)n1cncn1 (configuration not stated) | inactive
14 | CC(C)NC(=O)N1CC(=O)N(c2cc(Cl)cc(Cl)c2)C1=O | inactive
15 | CC1(C)C(C=C(Cl)Cl)C1C(=O)OC(C#N)c1cccc(Oc2ccccc2)c1 (configuration not stated) | inactive
16 | Nc1c(Cl)c(Cl)nc(C(=O)O)c1Cl | inactive
17 | CC1(C)CON(Cc2ccccc2Cl)C1=O | inactive

Experiment: APR_HepG2_MitoticArrest_72hr: Apredica 72-hour HepG2 Assay for Mitotic Arrest (AID 2282918)
Conditions: high-content imaging, actives raise or lower the signal
In short: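 High-content imaging of fixed human HepG2 cells after 72 h compound exposure (0.39–200 uM, duplicates, 0.5% DMSO); mitotic arrest scored from phospho-histone H3 and nuclear Hoechst staining relative to DMSO.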

Row | Compound | outcome | AC50
18 | Cc1cc(C)nc(Nc2ccccc2)n1 | inactive | –
19 | CC(C)Nc1nc(Cl)nc(NC(C)C)n1 | inactive | –
20 | O=c1n(Cl)c(=O)n(Cl)c(=O)n1Cl | inactive | –
21 | Clc1nc(Cl)nc(Nc2ccccc2Cl)n1 | inactive | –
22 | Nc1c(Cl)c(F)nc(OCC(=O)O)c1Cl | inactive | –
23 | CSC(=O)c1c(C(F)F)nc(C(F)(F)F)c(C(=O)SC)c1CC(C)C | – | 67.7 µM (active)
24 | CCN(CC)C(=O)C(C)Oc1cccc2ccccc12 (configuration not stated) | inactive | –
25 | CNC(=O)N(C)c1nnc(C(C)(C)C)s1 | inactive | –
26 | COC(=O)NC(=S)Nc1ccccc1NC(=S)NC(=O)OC | inactive | –
27 | CC(C)(C)C(=O)C(Oc1ccc(Cl)cc1)n1cncn1 (configuration not stated) | inactive | –
28 | CCC(C)n1c(=O)[nH]c(C)c(Br)c1=O (configuration not stated) | inactive | –
29 | CCCCOCN(C(=O)CCl)c1c(CC)cccc1CC | – | 181 µM (active)
30 | CO/N=C(/C1=NOCCO1)c1ccccc1Oc1ncnc(Oc2ccccc2Cl)c1F | inactive | –
31 | Nc1c(Cl)c(Cl)nc(C(=O)O)c1Cl | inactive | –

Experiment: APR_HepG2_MicrotubuleCSK_72hr: Apredica 72-hour HepG2 Assay for Microtubule CSK Stabilty (AID 2282919)
Conditions: HepG2 microtubule cytoskeleton, high-content imaging, actives raise or lower the signal
In short: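 HepG2, 72 hr cmpd exposure, 0.39–200 uM (10 pts, duplicate), 0.5% DMSO. 3.7% formaldehyde fix, 0.5% Triton perm, anti-alpha-tubulin/Cy5 plus Hoechst. HCS fluorescence intensity; bidirectional fit vs DMSO baseline; taxol as positive control.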

Row | Compound | outcome | AC50
32 | N#CN=C1SCCN1Cc1ccc(Cl)nc1 | inactive | –
33 | CCCC(=NOCC)C1=C(O)CC(CC(C)SCC)CC1=O (configuration not stated) | inactive | –
34 | CC1(C)CCC(=Cc2ccc(Cl)cc2)C1(O)Cn1cncn1 (configuration not stated) | inactive | –
35 | Cc1cc(C)nc(Nc2ccccc2)n1 | inactive | –
36 | CCOc1nc(C(Cl)(Cl)Cl)ns1 | inactive | –
37 | CC(C)Nc1nc(Cl)nc(NC(C)C)n1 | inactive | –
38 | O=c1n(Cl)c(=O)n(Cl)c(=O)n1Cl | inactive | –
39 | CCCN(CC)CC1COC2(CCC(C(C)(C)C)CC2)O1 (configuration not stated) | – | 62.5 µM (active)
40 | Cc1nc(N(C)C)nc(OC(=O)N(C)C)c1C | inactive | –
41 | Clc1nc(Cl)nc(Nc2ccccc2Cl)n1 | inactive | –
42 | CS(=O)(=O)c1ccc(C(=O)C2C(=O)CCCC2=O)c([N+](=O)[O-])c1 | inactive | –
43 | Nc1c(Cl)c(F)nc(OCC(=O)O)c1Cl | inactive | –
44 | CCN(CC)c1nc(C)cc(OP(=S)(OC)OC)n1 | inactive | –
45 | CCCCC(O)(Cn1cncn1)c1ccc(Cl)cc1Cl (configuration not stated) | inactive | –
46 | COc1ccc(-c2ccccc2)cc1NNC(=O)OC(C)C | inactive | –
47 | CSC(=O)c1c(C(F)F)nc(C(F)(F)F)c(C(=O)SC)c1CC(C)C | – | 64.6 µM (active)
48 | CCOC(=O)C(C)OC(=O)c1cc(Oc2ccc(C(F)(F)F)cc2Cl)ccc1[N+](=O)[O-] (configuration not stated) | inactive | –
49 | O=P(O)(O)CCCl | inactive | –

Row | Compound | outcome | AC50
50 | COCC(C)N(C(=O)CCl)c1c(C)csc1C (configuration not stated) | – | 105 µM (active)
51 | COC(=O)c1c(C(F)F)nc(C(F)(F)F)c(C2=NCCS2)c1CC(C)C | – | 72.7 µM (active)
52 | CCN(CC)C(=O)C(C)Oc1cccc2ccccc12 (configuration not stated) | inactive | –
53 | CNC(=O)N(C)c1nnc(C(C)(C)C)s1 | inactive | –
54 | CCOP(=O)(OCC)Oc1nc(Cl)c(Cl)cc1Cl | inactive | –
55 | CC(C)C1(C)N=C(c2ncccc2C(=O)O)NC1=O (configuration not stated) | inactive | –
56 | CC(C)N1C(=O)c2ccccc2NS1(=O)=O | inactive | –
57 | COC(=O)NC(=S)Nc1ccccc1NC(=S)NC(=O)OC | inactive | –
58 | CC(C)(C)C(=O)C(Oc1ccc(Cl)cc1)n1cncn1 (configuration not stated) | inactive | –
59 | CCC(C)n1c(=O)[nH]c(C)c(Br)c1=O (configuration not stated) | inactive | –
60 | CCNP(=S)(OC)O/C(C)=C/C(=O)OC(C)C (configuration not stated) | inactive | –
61 | CC(C)NC(=O)N1CC(=O)N(c2cc(Cl)cc(Cl)c2)C1=O | inactive | –
62 | CCCCOCN(C(=O)CCl)c1c(CC)cccc1CC | – | 10.6 µM (active)
63 | O=C(O)c1c(Cl)ccc2cc(Cl)cnc12 | inactive | –
64 | CO/N=C(/C1=NOCCO1)c1ccccc1Oc1ncnc(Oc2ccccc2Cl)c1F | – | 7.25 µM (active)
65 | CC1(C)C(C=C(Cl)Cl)C1C(=O)OC(C#N)c1cccc(Oc2ccccc2)c1 (configuration not stated) | inactive | –
66 | Nc1c(Cl)c(Cl)nc(C(=O)O)c1Cl | inactive | –
67 | CC1(C)CON(Cc2ccccc2Cl)C1=O | inactive | –
